What follows are molecules tested against AMP-activated protein kinase, AMPK (Homo sapiens) (UniProt P54646+O43741+P54619+Q9UGJ0+Q9Y478+Q13131+Q9UGI9) (assay: AMP-dependent Kinase enzyme assay. An in vitro enzyme assay that detects ADP turnover that is directly proportional to AMPK activity. This uses naive AMPK that is activated during the assay with MK-8722). Conditions: 30 µM.
Type: functional
Design: scale not given: direction of the effect not stated beside the values

Row | Structure (SMILES) | Percent Effect
1 | O=C(CCn1cnnn1)N1CCCC(CO)(CCCc2ccccc2)C1 (centres undefined) | 0.115%
2 | CCc1ccc2nc(C)cc(C(=O)NC[C@@H]3CCNC[C@H]3O)c2c1 | -4.5%
3 | CCN(CC)C(CNC(=O)c1ccc(-n2cncn2)cc1)c1ccsc1 (centres undefined) | -4.43%
4 | Cc1cc(C)c(C#N)c(NCCSc2nncn2C)n1 | -0.426%
5 | CC(NC(=O)N1CCCN(C)CC1)c1ccc(S(N)(=O)=O)cc1 (centres undefined) | 5.68%
6 | CNC(=O)Cc1ccc(NC(=O)NCc2ncc(C)s2)cc1 | -2.7%
7 | Cc1nc(CNC(=O)c2cc(COc3cccc(F)c3)[nH]n2)n[nH]1 | 0.77%
8 | Cc1c(NC(=O)CN2CCN(C3CCCC3)C(=O)C2)cnn1C | 2.4%
9 | CCC(=O)NC(CC)c1ccccc1C (centres undefined) | 7.08%
10 | CCOc1cc(F)ccc1NC1CCN(CC(F)(F)F)C1=O (centres undefined) | -28.4%
11 | Cc1ccnc(NC(=O)c2ccc(Br)o2)c1 | 5.24%
12 | Cc1cc(=O)n2nc(Oc3cccc(C(N)=O)c3)sc2n1 | -11.1%
13 | O=C(Cn1cc(I)cn1)N1CCNC1=O | 0.6%
14 | COCCC(=O)N1CCC(c2nnc(-c3ccsc3)o2)CC1 | 2.43%
15 | Cc1cc(N(C)CC2COc3ccccc3O2)nc(N)n1 (centres undefined) | 2.34%
16 | CC(C(N)=O)N1CCN(c2ncc(Cl)cn2)CC1 (centres undefined) | -1.99%
17 | COCCN(Cc1sccc1C)C(=O)c1c(O)cccc1F | 0.607%
18 | CCc1ccsc1C(=O)NC(C#N)CC (centres undefined) | 2.87%
19 | CCN1CCCC(NC(=O)c2ccc(C)[nH]c2=O)C1 (centres undefined) | -5.78%
20 | CN1CSC[C@H]1C(=O)N1CCC(CCc2ccccc2)CC1 | -1.47%

Row | Structure (SMILES) | Percent Effect
21 | CC(C)c1nnc2n1CCN(Cc1cccc3c1OCCO3)C2 | 12.9%
22 | CC(C)(C)NC(=O)CN1CCCNCC1 | -0.0888%
23 | CCC(=O)Nc1cccc(OCC(=O)N(C)CCCC2CCCO2)c1 (centres undefined) | 11.8%
24 | Cc1ccc(C(=O)NCc2ccnc(C3CCCOC3)n2)s1 (centres undefined) | 7.88%
25 | CC(=O)N[C@H]1CCN(C(=O)c2cc(Cn3cnc4ccccc43)[nH]n2)C1 | -3.06%
26 | COc1ccc(Br)c(NC(=O)NCc2ncnn2C)c1 | -1.33%
27 | Cc1ccnn1CCN1CCCC2(CCC(=O)N(C3CCCC3)C2)C1 (centres undefined) | 15.1%
28 | Cc1nn(C)c(C)c1S(=O)(=O)NCC1(C(N)=O)CCOCC1 | 0.589%
29 | Cc1cc(C)n(CC2CCN(CC(O)CN3CCOCC3)CC2)n1 (centres undefined) | -1.36%
30 | COCc1cccc(NCc2cccnc2)c1 | 0.23%
31 | CCCS(=O)(=O)N1CCCN(CCCOC)CC1 | 11.7%
32 | COCc1c(Cl)cccc1NC(=O)CNC(=O)C(C)(C)C | -4.63%
33 | Cc1ccc(OCc2occc2C(=O)O)cc1 | 12.4%
34 | CC(C)(C)NC(=O)CNc1ccc(Br)cn1 | 7.07%
35 | O=C(Nc1ccc(-n2ccc(C(=O)O)n2)cc1)c1ccccc1 | 4.07%
36 | CN1CCC(Nc2ccc(Cl)cc2OCC(F)(F)F)C1=O (centres undefined) | -3.53%
37 | Cc1cc(C(=O)N(C)C2CCS(=O)(=O)C2)c2ccc(F)cc2n1 (centres undefined) | -7.82%
38 | Cc1ccc(OCCn2cnc3oc(C)c(C(=O)O)c3c2=O)cc1 | 15.5%
39 | NCc1cccc(NC(=O)CCN2CCOCC2)c1 | -8.1%

Reference: ChEMBL document CHEMBL3988442, “University of Dundee, Small-Polar-MMV Screening Library” (2021)
